Measurements from PubChem BioAssay (EPA / NIEHS).
The source made the active and inactive calls. How the source made its calls: active means hit-call score of the fitted dose curve at least 0.9, where 1 is the maximum; inactive means score below 0.9.

What follows are compounds tested on 3-Hydroxy-3-Methylglutaryl-CoA Synthase 2 (HMGCS2), HMGCS2 (gene 3158) (assay: LTEA_HepaRG_HMGCS2: Life Technologies and Expression Analysis (LTEA) Assay for 3-Hydroxy-3-Methylglutaryl-CoA Synthase 2 (HMGCS2) using HepaRG (AID 2283504)). Conditions: mRNA level, 48 h; actives raise or lower the signal.
Outline: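 Expression of HMGCS2 in human HepaRG liver cells is measured by qRT-PCR 48 h after dosing (highest 100 uM, half-log series, 0.5% DMSO). Values come from bidirectional concentration-response fitting with DMSO as baseline.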

| Structure (SMILES) | outcome | AC50 |
| --- | --- | --- |
| COc1cc(C=O)ccc1O | inactive | – |
| C=CCc1ccc(O)c(OC)c1 | inactive | – |
| CN1CCN(Cc2cc(-c3ccc4[nH]c(=O)oc4c3)co2)[C@@H](c2ccc(F)cc2)C1 | inactive | – |
| CC(=O)OC/C=C(\C)CCC=C(C)C | inactive | – |
| CCCCCCCCCCCC(=O)OC | inactive | – |
| Oc1ccc2c(c1)OC[C@@H](N1CCC(O)(c3ccc(F)cc3)CC1)[C@H]2O | inactive | – |
| O=C(O)CCCCC(=O)O | inactive | – |
| Cc1c(C(=O)O)c(O)cc2c1C(=O)c1c(O)c([C@@H]3O[C@H](CO)[C@@H](O)[C@H](O)[C@H]3O)c(O)c(O)c1C2=O | inactive | – |
| Cc1ccc(C)c(O)c1C | inactive | – |
| OC[C@@H](O)[C@@H](O)[C@H](O)[C@H](O)CO | inactive | – |
| C1CCC(SSC2CCCCC2)CC1 | inactive | – |
| Cc1oc(-c2ccccc2)nc1CCOc1cccc2c1ccn2CCC(=O)O | – | 83.2 µM (active) |
| c1cc(-c2ccncc2)ccn1 | inactive | – |
| Cc1cc(=O)[nH]c(=S)[nH]1 | inactive | – |
| CCCCCCOCCO | inactive | – |
| CC(CO)OC(C)CO (stereo not given) (tested in a mixture with another compound) | inactive | – |
| O=C(O)Cc1ccccc1Nc1c(Cl)cccc1Cl | inactive | – |
| Cc1ccc(C(C)C)c(O)c1 | inactive | – |
| CN1CCCC1=O | inactive | – |
| Nc1ccc2c(c1)C(=O)c1ccccc1C2=O | – | 16.5 µM (active) |
| CC1=C(/C=C/C(C)=C/C=C/C(C)=C/CO)C(C)(C)CCC1 | inactive | – |
| CCCCCCCCCCCCCO | inactive | – |

What follows are compounds tested on HGF (gene 3082) (assay: LTEA_HepaRG_HGF: Life Technologies and Expression Analysis (LTEA) Assay for Hepatocyte Growth Facto (HGF) using HepaRG (AID 2283505)). Conditions: mRNA level, 48 h; actives raise or lower the signal.
Outline: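 Gain or loss of HGF mRNA in human HepaRG liver cells after 48 h chemical exposure; eight concentrations up to 100 uM with 0.5% DMSO vehicle, quantified by TaqMan qRT-PCR.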

| Structure (SMILES) | outcome | AC50 |
| --- | --- | --- |
| COc1cc(C=O)ccc1O | inactive | – |
| COC(=O)c1ccc(O)cc1 | inactive | – |
| C=CCc1ccc(O)c(OC)c1 | inactive | – |
| CN1CCN(Cc2cc(-c3ccc4[nH]c(=O)oc4c3)co2)[C@@H](c2ccc(F)cc2)C1 | inactive | – |
| CC(=O)OC/C=C(\C)CCC=C(C)C | inactive | – |
| CCCCCCCCCCCC(=O)OC | inactive | – |
| Oc1ccc2c(c1)OC[C@@H](N1CCC(O)(c3ccc(F)cc3)CC1)[C@H]2O | inactive | – |
| O=C(OCCCCCOC(=O)c1ccccc1)c1ccccc1 | – | 2.12 µM (active) |
| NCC1(Cc2noc(=O)[nH]2)CCCCC1 | inactive | – |
| CCCCOC(=O)CCCCCCCCC(=O)OCCCC | inactive | – |
| CCc1c(C(=O)NN2CCCCC2)nn(-c2ccc(Cl)cc2Cl)c1-c1ccc(Br)cc1 | – | 90.4 µM (active) |
| O=C(O)CCCCC(=O)O | inactive | – |
| Cc1c(C(=O)O)c(O)cc2c1C(=O)c1c(O)c([C@@H]3O[C@H](CO)[C@@H](O)[C@H](O)[C@H]3O)c(O)c(O)c1C2=O | inactive | – |
| Cc1ccc(C)c(O)c1C | inactive | – |
| OC[C@@H](O)[C@@H](O)[C@H](O)[C@H](O)CO | inactive | – |
| C1CCC(SSC2CCCCC2)CC1 | inactive | – |
| Cc1oc(-c2ccccc2)nc1CCOc1cccc2c1ccn2CCC(=O)O | inactive | – |
| Cc1ccccc1Cl | inactive | – |
| c1cc(-c2ccncc2)ccn1 | inactive | – |
| Cc1cc(=O)[nH]c(=S)[nH]1 | inactive | – |
| Cc1cccc([N+](=O)[O-])c1C | inactive | – |
| CCCCCCOCCO | inactive | – |
| CC(CO)OC(C)CO (stereo not given) (tested in a mixture with another compound) | inactive | – |
| O=C(O)Cc1ccccc1Nc1c(Cl)cccc1Cl | inactive | – |
| Cc1ccc(C(C)C)c(O)c1 | inactive | – |
| CN1CCCC1=O | inactive | – |
| Nc1ccc2c(c1)C(=O)c1ccccc1C2=O | inactive | – |
| CC1=C(/C=C/C(C)=C/C=C/C(C)=C/CO)C(C)(C)CCC1 | inactive | – |
| CCCCCCCCCCCCCO | inactive | – |

What follows are compounds tested on Insulin Like Growth Factor 1 (IGF1), IGF1 (gene 3479) (assay: LTEA_HepaRG_IGF1: Life Technologies and Expression Analysis (LTEA) Assay for Insulin Like Growth Factor 1 (IGF1) using HepaRG (AID 2283506)). Conditions: mRNA level, 48 h; actives raise or lower the signal.
Outline: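 Expression measured by TaqMan qRT-PCR on a Fluidigm array, with three housekeeping genes for normalisation, after 48 h treatment of HepaRG cells. Top concentration 100 uM with half-log steps, 0.5% DMSO vehicle, bidirectional fit.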

| Structure (SMILES) | outcome | AC50 |
| --- | --- | --- |
| COc1cc(C=O)ccc1O | inactive | – |
| COC(=O)c1ccc(O)cc1 | inactive | – |
| C=CCc1ccc(O)c(OC)c1 | inactive | – |
| CN1CCN(Cc2cc(-c3ccc4[nH]c(=O)oc4c3)co2)[C@@H](c2ccc(F)cc2)C1 | inactive | – |
| CC(=O)OC/C=C(\C)CCC=C(C)C | inactive | – |
| CCCCCCCCCCCC(=O)OC | inactive | – |
| Oc1ccc2c(c1)OC[C@@H](N1CCC(O)(c3ccc(F)cc3)CC1)[C@H]2O | inactive | – |
| O=C(OCCCCCOC(=O)c1ccccc1)c1ccccc1 | – | 1.97 µM (active) |
| NCC1(Cc2noc(=O)[nH]2)CCCCC1 | inactive | – |
| CCCCOC(=O)CCCCCCCCC(=O)OCCCC | inactive | – |
| CCc1c(C(=O)NN2CCCCC2)nn(-c2ccc(Cl)cc2Cl)c1-c1ccc(Br)cc1 | – | 50 µM (active) |
| O=C(O)CCCCC(=O)O | inactive | – |
| Cc1c(C(=O)O)c(O)cc2c1C(=O)c1c(O)c([C@@H]3O[C@H](CO)[C@@H](O)[C@H](O)[C@H]3O)c(O)c(O)c1C2=O | inactive | – |
| Cc1ccc(C)c(O)c1C | inactive | – |
| OC[C@@H](O)[C@@H](O)[C@H](O)[C@H](O)CO | inactive | – |
| C1CCC(SSC2CCCCC2)CC1 | inactive | – |
| Cc1oc(-c2ccccc2)nc1CCOc1cccc2c1ccn2CCC(=O)O | – | 69.9 µM (active) |
| Cc1ccccc1Cl | inactive | – |
| c1cc(-c2ccncc2)ccn1 | inactive | – |
| Cc1cc(=O)[nH]c(=S)[nH]1 | inactive | – |
| Cc1cccc([N+](=O)[O-])c1C | inactive | – |
| CCCCCCOCCO | inactive | – |
| CC(CO)OC(C)CO (stereo not given) (tested in a mixture with another compound) | inactive | – |
| O=C(O)Cc1ccccc1Nc1c(Cl)cccc1Cl | – | 16.5 µM (active) |
| Cc1ccc(C(C)C)c(O)c1 | inactive | – |
| CN1CCCC1=O | inactive | – |
| Nc1ccc2c(c1)C(=O)c1ccccc1C2=O | inactive | – |
| CC1=C(/C=C/C(C)=C/C=C/C(C)=C/CO)C(C)(C)CCC1 | – | 52.2 µM (active) |
| CCCCCCCCCCCCCO | inactive | – |
